The record followed here is PubChem BioAssay (NCI).

This is part of a sample that, as a whole, favours compounds with a hit. Of some 83,000 tested, about 20% had one in any assay.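 Percent growth is the endpoint: 0 to 100 indicates growth inhibition (40 means 60% inhibition), 0 means no net growth, and negative values indicate cell death.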 Values without a mark were called inactive. The source made the active and inactive calls. How the source made its calls: active means growth percent below 10; inactive means the rest.

This test has as its system LOX IMVI melanoma. Description: NCI-60 one-dose screen, 48 h (100 = growth as untreated, 0 = no growth, -100 = all killed). To be noted: 10 µM unless noted.
Turning to `Clc1ccc(/C=C/c2nc(Nc3ccc(Cl)cc3)c3ccccc3n2)cc1`, the growth is 97.1%.

On to `CCOC(=O)c1c(C)nc2c(c1N)/C(=C/c1ccc(OC)cc1)C(=O)N2Cc1ccc(F)cc1`, for which the growth was -93.1% (active).

Consider `CCCCN1CCN(c2ccc3nc(-c4ccc5nc(-c6cc(OC)c(OC)c(OC)c6)[nH]c5c4)[nH]c3c2)CC1`, for which the growth was 40.7%.

As for `O=C1CCC(N2C(=O)c3cccc(NCCCC4CCN(CCNC(=O)c5cc6c(o5)C(=O)c5ccccc5C6=O)CC4)c3C2=O)C(=O)N1` (stereo not given), the growth is -90.1% (active).

Take `COc1ccc(-c2cncnc2N)cc1OC`: the growth was 98.6%.

On to `O=S(=O)(NCCNc1cc(-c2c(-c3cccc(O)c3)nc3sccn23)ccn1)c1ccc(Br)cc1`, for which the growth is 61.6%.

For `CC(=O)c1sc(-c2ccccc2)cc1N`, the growth was 104%.

`Nc1c(C(=O)c2ccccc2)nnc2ncnn12`: the growth is 101%.

With `CCNCCNc1cc(-c2ccc(C#N)cc2)c(C#N)c2nc3ccccc3n12`, the growth is -53.9% (active).

As for `Fc1ccc(Nc2nc(Nc3ccc(-c4nc5ccccc5[nH]4)cc3)c3cn[nH]c3n2)cc1`, the growth was -64.6% (active).

Turning to `COc1c(C)cnc(CSc2nc(-c3ccc(C)cc3)cn2-c2ccc(Cl)cc2)c1C`, the growth is 96.5%.

Turning to `Cc1c2c(cn1Cc1ccccc1)CCc1cn[nH]c1-2`, the growth is 90.8%.

Consider `COc1ccc(O)c(-c2cc(-c3ccccc3)c(C#N)c(=O)[nH]2)c1`, for which the growth was 64.3%.

Turning to `CC(=O)Nc1ccc(C(=O)/C=C/c2ccccc2)cc1`, the growth was 61.8%.

As for `CCCCCCCC/C=C/CCCCCCCC1=NCC[N+]1(CCO)CCO`, the growth is 52%.
